The full list was thinned out, with hits kept by preference.
PI4K2A block: qHTS for small molecular inhibitors of PI4K2A. AID 1346378, 2018. purified PI4K2A, ADP-Glo luminescence, 1 h; hits give low values. 420,000 tested, 0.13% active. activity change, negative = inhibition, % at 76.9 µM; in the data active = activity change below about -50%; inconclusive = mostly about -30% to -49%
Target sequence (Q9BTU6 whole entry, looked up): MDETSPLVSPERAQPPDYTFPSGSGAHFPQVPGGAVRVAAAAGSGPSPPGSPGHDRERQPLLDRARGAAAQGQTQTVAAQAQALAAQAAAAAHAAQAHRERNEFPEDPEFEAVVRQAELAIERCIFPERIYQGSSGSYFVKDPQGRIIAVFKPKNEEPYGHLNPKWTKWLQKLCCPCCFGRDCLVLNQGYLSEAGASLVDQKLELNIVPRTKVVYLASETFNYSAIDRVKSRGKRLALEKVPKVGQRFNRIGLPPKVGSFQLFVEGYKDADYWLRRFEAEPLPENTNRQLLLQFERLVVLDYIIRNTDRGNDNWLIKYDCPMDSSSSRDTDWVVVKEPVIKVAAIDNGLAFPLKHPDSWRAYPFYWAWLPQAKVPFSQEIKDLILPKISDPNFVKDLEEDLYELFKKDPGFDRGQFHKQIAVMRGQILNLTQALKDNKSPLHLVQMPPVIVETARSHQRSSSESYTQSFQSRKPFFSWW
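In this quantitative HTS, ADP production by PI4K2A was quantified luminescently after 1 h at ambient temperature; 100 microM adenosine served as plate-quality control.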
GALK inh: qHTS Assay for Inhibitors of Human Galactokinase (GALK); P51570; Purified GALK, Kinase-Glo residual ATP luminescence; Potency, µM (series often up to 57.5 µM), usual class: inhibitors; 270,000 tested, 0.007% active; AID 1868, 2009
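Human GALK (5 nM) with 35 uM ATP and 100 uM galactose in 20 mM HEPES pH 8.0, 5 mM MgCl2, 60 mM NaCl, 1 mM DTT, 0.01% BSA. After 1 h at room temperature, leftover ATP was read by Kinase-Glo Plus luminescence.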
HTT ATP protect: qHTS Multiplex Assay to Identify Dual Action Probes in a Cell Model of Huntington: Cytoprotection (ATP). PC12 HTT-Q103 induced, cytoprotection, ATP luminescence, 40 h. Potency, µM (titrated, usually from 56.4 µM), actives largely listed as activators. 230,000 tested, 0.14% active. AID 1471, 2008; also: nearly all actives have a fitted effect of over 45% in size
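PC12 cells stably carrying ecdysone-inducible Htt exon 1 (Q103)–GFP were induced with 100 nM tebufenozide (final) alongside library compounds in a dose series. Cytoprotection was scored as retained ATP by ATPlite luminescence.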
HTT aggregate: qHTS Multiplex Assay to Identify Dual Action Probes in a Cell Model of Huntington: Aggregate Formation (GFP) | 220,000 tested, 1.1% active | PC12 HttQ103-GFP aggregates, Acumen cytometry, 40 h | Potency, µM (doses to about 46.1 µM), usual class: inhibitors; also: nearly all actives have a fitted effect of over 60% in size
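Using laser scanning cytometry, GFP-positive aggregates were counted after lysis of PC12 cells induced with 100 nM tebufenozide to express HTT exon 1 Q103–GFP. Compounds were tested in titration.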
Each line names hits and unclear results; the compound was inactive in the other large screens. Unless noted, calls follow the shape of the dose curve; as a rule, active = well fitted curve in the direction sought with a large enough effect; inconclusive = small, poorly fitted or top-dose-only effect, or another doubt; inactive = no such curve, though single readings can be large; an effect the other way counts as inactive or inconclusive.

Cc1occc1C(=O)Nc1cccnc1	HTT aggregate 22µM
CN1/C(=C\C(=O)COC(=O)Cn2nnc(-c3ccccc3)n2)C(C)(C)c2ccccc21	HTT aggregate 11µM
O=C(c1cc2cc([N+](=O)[O-])ccc2oc1=O)N1CCN(c2ncccn2)CC1	HTT ATP protect inconclusive, HTT aggregate 0.71µM
O=C(NCCO)C1(C(=O)C2CC2)CC(c2ccccc2C(F)(F)F)=NO1 (stereo unspecified)	none (no result: GALK inh, HTT ATP protect, HTT aggregate)
C=CC[N+]1([C@H]2C[C@H]3[C@@H]4CC[C@H]5C[C@H](O)[C@@H](N6CCOCC6)C[C@]5(C)[C@H]4CC[C@]3(C)[C@H]2OC(C)=O)CCCC1	none (no result: PI4K2A block, GALK inh)
CCOc1ccc(-n2c(SCc3ccc([N+](=O)[O-])cc3)nnc2-c2ccccc2)cc1	HTT aggregate 20µM
COCCCNC(=O)C1CCN(S(=O)(=O)c2ccc3[nH]c(=O)oc3c2)CC1	none (no result: GALK inh, HTT ATP protect, HTT aggregate)
CC(C)c1ccc(S(=O)(=O)/N=C2/C=C(Sc3ncn[nH]3)C(=O)c3ccccc32)cc1	PI4K2A block -54.7, HTT aggregate 3.55µM
CC(NC(=O)CCCCCCN1C(=O)c2ccccc2C1=O)c1ccc2c(c1)CCCC2 (stereo unspecified)	HTT aggregate 10µM
COCC(=O)Nc1cc(Cl)ccc1C	none
O=C(NC1CCCc2ccccc21)C1CCN(c2c3c(nc4ncnn24)CCC3)CC1 (stereo unspecified)	none
Cc1ccc(C(=O)Cn2c(C(=O)/C=C/c3ccccc3)nc3ccccc32)cc1	HTT aggregate 11.2µM
CCCCCC(O)/C=C/C=C\CCCCCCCC(=O)O (stereo unspecified)	none (no result: PI4K2A block, GALK inh, HTT aggregate)
c1ccc2cc3[nH]c(CNc4nc(N5CCOCC5)nc5c4ncn5-c4ccsc4)nc3cc2c1	none (no result: GALK inh, HTT ATP protect, HTT aggregate)
O=S(=O)(c1cccs1)N1CCCc2cccc(O)c21	HTT aggregate 11µM
Cc1occc1C(=O)N/N=C/c1ccc(OCc2ccccc2)cc1	none
O=C1CCCC1C(O)c1ccc2ccccc2c1 (stereo unspecified)	none (no result: PI4K2A block, GALK inh, HTT aggregate)
CC1=NN(c2ccc(Cl)cc2)C(=O)C1C(c1cccc(O)c1)c1c(C)[nH]n(-c2ccc(Cl)cc2)c1=O (stereo unspecified)	HTT aggregate 13µM
Cc1ccn(CC(=O)N/N=C/c2cc([N+](=O)[O-])ccc2O)n1	HTT aggregate 6.31µM (no result: HTT ATP protect)
COc1cccc(Nc2ncnc3ccccc23)c1	HTT aggregate inconclusive
CN1C=C/C(=C\c2cc[n+](C)c3ccccc23)c2ccccc21	HTT aggregate 7.1µM
Cc1ccccc1/C=N/NC(=O)Cn1cnc([N+](=O)[O-])n1	none
CC1=NN(c2ccc(Br)cc2)C(=O)/C1=C/c1ccc(-c2ccccc2C(=O)O)o1	PI4K2A block -50.2 (no result: HTT ATP protect, HTT aggregate)
Cn1cc([N+](=O)[O-])c(C(=O)NCc2ccccc2)n1	none
COC(=O)c1ccccc1NC(=O)C1COc2ccccc2O1 (stereo unspecified)	HTT aggregate inconclusive
COC(=O)c1[nH]c2ccc(C)cc2c1NC(=O)CN1CCN(c2ccc(F)cc2)CC1	HTT ATP protect 1.6µM
C[C@@H]1COc2cc(Br)ccc2S(=O)(=O)N1Cc1cn(CCC2OCCCO2)nn1	none (no result: GALK inh, HTT ATP protect, HTT aggregate)
NS(=O)(=O)c1ccc(NC(=S)N2CCN(c3ccc(Cl)c(Cl)c3)CC2)cc1	none (no result: HTT ATP protect)
O=C(O)c1cc(N/N=C/c2ccc3c(c2)OCO3)ccc1Cl	none
COc1ccc2c(c1)CCCN2C(=O)C1CCCN(S(=O)(=O)c2ccc(C)c(C)c2)C1 (stereo unspecified)	none (no result: GALK inh, HTT ATP protect, HTT aggregate)
O=C(OCC(COC(=O)c1cccnc1)(COC(=O)c1cccnc1)COC(=O)c1cccnc1)c1cccnc1	none (no result: GALK inh, HTT ATP protect, HTT aggregate)
C=CCNC(=O)c1ccccc1NC(=O)C1COc2ccccc2O1 (stereo unspecified)	HTT aggregate 3.5µM
Cc1ccc2nc(-c3ccc(SCC(=O)Nc4nnc(C)s4)nc3)[nH]c2c1	HTT aggregate 15.8µM
COc1cccc(C2CC(C(F)(F)F)n3ncc(C(=O)NCc4ccco4)c3N2)c1 (stereo unspecified)	HTT aggregate 2.82µM
COc1ccc(C(=O)n2nc(N)c3cc4ccc(C)cc4nc32)cc1OC	none (no result: GALK inh, HTT ATP protect, HTT aggregate)
O=C(O)c1cc2c(ccc3ccccc32)o1	HTT aggregate 18µM
COc1ccc(N2CCN(C(=O)c3cccnc3SCc3cccc(Br)c3)CC2)cc1	HTT aggregate 22.4µM
COc1cc(C(=O)Oc2ccccc2/C=N/NC(=O)c2ccc(C)c(Cl)c2)cc(OC)c1OC	HTT aggregate 2.82µM
CCOc1ccccc1CNS(=O)(=O)c1ccc2[nH]c(=O)sc2c1	HTT aggregate 13µM
CC(CSC(=O)c1ccccc1)C(=O)N1C[C@@H](Sc2ccccc2)C[C@H]1C(=O)O (stereo partly specified)	none (no result: GALK inh)
COC(=O)[C@@H](CC(C)C)CP(=O)(OC)[C@@H](C)NC(=O)OCc1ccccc1 (stereo partly specified)	none (no result: GALK inh, HTT ATP protect, HTT aggregate)
CN1/C(=C/C(=O)COC(=O)CN2C(=O)C3CC=CCC3C2=O)C(C)(C)c2ccccc21 (stereo unspecified)	none (no result: GALK inh, HTT ATP protect, HTT aggregate)
c1csc(C2=Nn3c(nnc3-c3ccncc3)SC2)c1	HTT ATP protect 25µM (no result: HTT aggregate)
Cc1cc(=O)c2c(O)c3c(O)cc(=O)c4c3c3c(cc(O)c1c23)C(C)(C)C=4O	HTT aggregate 3.2µM (no result: GALK inh)
NNC(=O)c1cncc(Br)c1	none
Cc1occc1C(=O)Nc1ccc(S(=O)(=O)N2CCCC2)cc1	HTT aggregate 4µM
CCNc1nc(NC(C)C)nc(N(C#N)CCOc2ccc(Cl)cc2Cl)n1	HTT aggregate 35µM
Cc1cc(C(=O)CSc2nc3ccc(Cl)cc3[nH]2)c(C)n1C	none
CC(=O)c1ccc(-n2cc(-c3ccc(C(C)(C)C)cc3)[n+]3c2SCCC3)cc1	HTT aggregate 10µM
O=C(CCCl)NC1CCCCN(Cc2ccc(OC(F)(F)F)cc2)C1=O (stereo unspecified)	none (no result: GALK inh, HTT ATP protect, HTT aggregate)
Cc1ccc(NC(=O)CSc2nnc(Cc3csc(C)n3)o2)cc1	none (no result: GALK inh, HTT ATP protect, HTT aggregate)
Cc1ccc(CNC(=O)C(Cc2ccccc2)NS(=O)(=O)c2ccc(Br)s2)cc1 (stereo unspecified)	HTT aggregate 25µM (no result: GALK inh, HTT ATP protect)
Cc1ccc(-n2cc(C(=O)c3cc(Cl)ccc3O)cc(C#N)c2=O)cc1	HTT aggregate 13µM
Cc1ccsc1C(=O)Nc1ccc(C(=O)O)cc1	PI4K2A block -74.0
CCc1nnc(NC(=O)c2ccc(S(=O)(=O)N(CCOC)CCOC)cc2)o1	none
CCN(CC)C(=O)c1sc(NC(=O)Cc2cccs2)c(C#N)c1C	none
CC(=O)N1[C@@H](CO)[C@@H](c2ccc(-c3cccc(F)c3)cc2)[C@@H]1CNCC1CCC1	none (no result: GALK inh, HTT ATP protect, HTT aggregate)
Cc1ccccc1CNC(=O)C1CCC(CNS(=O)(=O)c2cccc3cccnc23)CC1 (stereo unspecified)	none (no result: GALK inh, HTT ATP protect, HTT aggregate)
CC(C)Nc1oc(-c2ccccc2)nc1-c1cccc2ccccc12	none (no result: PI4K2A block, GALK inh, HTT aggregate)
N#CC1=C(SCC(=O)NC2CC2)NC(=O)C(C#N)C12CCCCC2 (stereo unspecified)	none
O=C(O)c1ccc(N/N=C/c2ccc3c(c2)OCO3)cc1	PI4K2A block -67
O=C1CC(Sc2nnnn2-c2ccccc2)C(=O)N1c1cccc(Cl)c1 (stereo unspecified)	HTT aggregate 22µM
CC(C)(C)c1ccccc1OCCOCCNCc1ccccc1	HTT aggregate 18µM
